Screens as filed in PubChem.
This is a sample that favours compounds with a hit; in the whole collection about 5.1% have one here.
NR3A LBD binder = modulates the human NR3A ligand-binding domain | NR3A LBD differential scanning fluorimetry, Tm shift; 0% = protein alone, 100% = glycine-bound protein | Tm shift relative to glycine control, % at 25 µM | 340,000 tested, 2.5% active;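 active = melting temperature shift of at least 10% of the positive control shift, at one fixed dose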
MPTP block = blocks calcium-induced mitochondrial swelling. isolated mouse mitochondria, Ca2+ swelling absorbance, 30 min. inhibition, % at 10 µM. 360,000 tested, 1.4% active. AID 602449;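 active = inhibition of 50% or more, scaled per plate between neutral and stimulator controls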;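 note: 0% = DMSO wells given calcium and 100% = 1 mM EGTA wells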
CRFBP-R2 agonist = CRF-BP/CRF-R2 complex agonism. HEK293 CRF-R2/CRF-BP, calcium dye fluorescence (FLIPR); percent of saturating CRF peptide response. 350,000 tested, 0.46% active. AID 588473. activation, % at 13.2 µM;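 active = activation of at least 50%, plus an integration ratio under a set limit after plate pattern correction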;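 note: plate controls were neutral control wells without compound for no effect and CRF at EC100 for full effect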
ANO1 activ = mouse TMEM16A channel activation, primary screen; 340,000 tested, 0.3% active; HEK293 TMEM16A/YFP-H148Q/I152L, iodide quench fluorescence; active compounds read low; Q8BHY3; B-score at 10 µM;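 active = fluorescence-ratio B-score plate-corrected deviation score at least 3 library SD below zero, with starting fluorescence score within 5 deviations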;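 note: channel opened by trigger with iodide after compound preincubation; score built on the fluorescence ratio of max minus min over baseline; more negative score means more quench and so TMEM16A activation or potentiation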
Target sequence (Q8BHY3 whole entry, looked up): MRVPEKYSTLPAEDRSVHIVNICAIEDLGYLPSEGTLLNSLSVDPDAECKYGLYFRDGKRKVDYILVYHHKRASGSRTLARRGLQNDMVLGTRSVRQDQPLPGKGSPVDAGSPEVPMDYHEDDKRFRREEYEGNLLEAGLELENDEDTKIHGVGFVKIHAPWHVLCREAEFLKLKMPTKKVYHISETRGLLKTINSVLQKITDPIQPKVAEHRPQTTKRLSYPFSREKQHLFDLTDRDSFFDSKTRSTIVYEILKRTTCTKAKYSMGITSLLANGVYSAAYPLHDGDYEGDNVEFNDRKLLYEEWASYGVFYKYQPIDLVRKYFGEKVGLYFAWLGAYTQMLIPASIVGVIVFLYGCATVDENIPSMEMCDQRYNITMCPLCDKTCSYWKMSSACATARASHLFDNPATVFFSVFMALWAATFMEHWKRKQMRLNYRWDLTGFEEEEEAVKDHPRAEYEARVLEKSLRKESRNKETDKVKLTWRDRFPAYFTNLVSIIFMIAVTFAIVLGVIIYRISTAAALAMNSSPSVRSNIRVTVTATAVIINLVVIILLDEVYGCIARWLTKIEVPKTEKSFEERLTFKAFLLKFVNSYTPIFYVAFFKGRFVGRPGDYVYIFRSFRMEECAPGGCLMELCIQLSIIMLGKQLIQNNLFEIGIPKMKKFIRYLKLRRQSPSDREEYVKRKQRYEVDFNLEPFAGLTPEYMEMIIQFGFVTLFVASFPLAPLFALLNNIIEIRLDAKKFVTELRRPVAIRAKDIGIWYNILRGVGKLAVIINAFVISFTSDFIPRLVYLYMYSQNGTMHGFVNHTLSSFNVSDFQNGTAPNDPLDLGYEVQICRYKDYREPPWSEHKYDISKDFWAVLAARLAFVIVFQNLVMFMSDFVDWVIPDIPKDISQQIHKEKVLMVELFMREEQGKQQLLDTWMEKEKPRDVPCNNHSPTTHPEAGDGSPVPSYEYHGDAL
ANO1 block = inhibitors of mouse TMEM16A calcium-activated chloride channel; AID 588511; Q8BHY3; 310,000 tested, 1.2% active; HEK293 TMEM16A/YFP iodide influx fluorescence, ionomycin; normalized B-score (activity score, 25-100; higher = stronger inhibition) at 10 µM;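 active = ratio plate-corrected score three or more library SD toward inhibition, starting fluorescence score within five deviations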;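 note: score derived from kinetic fluorescence span divided by baseline fluorescence per well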
CRFR2-BP antag = CRF-BP/CRF-R2 complex antagonism; AID 588475; inhibition, % at 11.8 µM; HEK293 CRF-R2/CRF-BP, CRF-induced calcium fluorescence; 350,000 tested, 0.59% active;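 active = inhibition of the ligand-induced calcium signal above about 50% at the single tested concentration, limit read from the data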
* hit, by the source's call; i = inactive; / = no result shown.

SMILES	NR3A LBD binder	MPTP block	CRFBP-R2 agonist	ANO1 activ	ANO1 block	CRFR2-BP antag
O=[N+]([O-])c1ccccc1/C=C/C=N/Nc1ccc(S(=O)(=O)Nc2ccc(Cl)cc2)cc1[N+](=O)[O-]	11*	4	3	i	i	6
COc1ccc(C)cc1-n1nnnc1SCC(=O)NC1CC1	-1	0	-1	i	/	-6
CC(C)(C)NC(=O)C(c1ccc(O)cc1)N(Cc1ccc2c(c1)OCO2)C(=O)CCl (stereo unspecified)	/	-2	-1	/	/	80*
CSc1ccc(Cl)c(C(=O)OCC(=O)N2CCN(c3ccccc3)CC2)c1	1	-1	0	i	/	11
O=C(c1cncc(Br)c1)N1CCc2ccccc2C1	15*	-1	2	i	i	-29
Cc1ccc(S(=O)(=O)Nc2cccc(-c3ccc(N4CCCCCC4)nn3)c2)cc1C	2	-1	2	i	i	4
COC(=O)c1ccc(N/N=C/c2cc([N+](=O)[O-])cc(OC)c2O)cc1	30*	1	-1	i	i	17
O=C(NN=Cc1ccc2c(c1)OCO2)c1ccccc1	-1	0	-1	i	/	7
COc1cc(/C=C2\S/C(=N/S(=O)(=O)Cc3ccccc3)NC2=O)c([N+](=O)[O-])cc1OC	-6	8	3	i	i	1
COc1cccc(-c2cc(C(=O)Nc3c(C)nn(Cc4ccccc4)c3C)no2)c1	-1	-1	-3	i	i	16
CC(C)(C)OC(=O)COc1cc(F)ccc1[N+](=O)[O-]	3	-2	0	i	i	-7
Nc1nc(Nc2ccccc2)nc(N2CCOCC2)c1[N+](=O)[O-]	1	1	-4	i	i	-30
CN=C1CC(SC)=C1c1ccc(C)cc1	19*	-4	1	i	i	32
Cc1occc1-c1nnc(SCC(=O)c2ccccc2)n1CC1CCCO1 (stereo unspecified)	1	-1	1	i	i	-9
CC(C)[C@@H](C(=O)NC1CCN(Cc2ccccc2)CC1)N1C(=O)N2CCc3c([nH]c4ccccc34)[C@@]2(C)C1=O	37*	-2	2	i	i	-7
COc1ccccc1CCc1nnc(CCC(=O)N(C)Cc2cccc3cnccc23)o1	0	3	2	i	i	0
Cc1cccc(C(=O)N2CCCC(N3CCN(c4cccc(Cl)c4)CC3)C2)n1 (stereo unspecified)	13*	-1	-1	i	i	-15
CC(C)(C)c1ccc(C(=O)CS(=O)(=O)c2ccccc2)cc1	0	-1	4	i	i	77*
O=C(NCc1csc(-c2cccs2)n1)c1ccccc1	0	2	0	i	i	77*
O=C(COC(=O)c1ccc(-n2cnnn2)cc1)Nc1cc(Cl)ccc1F	0	1	1	i	/	1
COc1cccc2c1C(=O)c1c(O)c3c(c(O)c1C2=O)CC(O)(C(C)=O)CC3OC1CC(O)C(O)C(C)O1 (stereo unspecified)	-4	7	96*	i	/	-103
COc1ccc(C(=O)OCC(=O)N(C)C2CCS(=O)(=O)C2)cc1S(=O)(=O)N(C)Cc1ccccc1 (stereo unspecified)	2	0	-3	i	i	109*
CC(=O)c1ccc(OCC(=O)NC2CCCCCC2)cc1	-2	0	3	i	/	-2
CC(=O)Nc1ccc(OCC(O)CN2CCN(S(=O)(=O)c3ccc(NC(C)=O)cc3)CC2)cc1 (stereo unspecified)	-3	-2	7	i	100*	3
CN(C)S(=O)(=O)c1ccc(Cl)c(C(=O)Nc2nc3ccccc3[nH]2)c1	-2	-2	3	i	i	-24
SMILES	NR3A LBD binder	MPTP block	CRFBP-R2 agonist	ANO1 activ	ANO1 block	CRFR2-BP antag
Cc1ccc(-c2nnc(SCCC(=O)N3CCOCC3)o2)cc1	0	1	-2	-39*	i	-1
Cc1cccc(N2C(=O)C(O)=C(C(=O)c3cccs3)C2c2ccc(F)cc2)n1 (stereo unspecified)	0	1	0	i	i	18
Cc1ccc(S(=O)(=O)Nc2cccnc2)cc1	1	1	-1	i	i	16
O=C(O)c1ccccc1NS(=O)(=O)c1ccc2ccccc2c1	-9	1	0	i	i	3
COc1ccc(-c2cc(-c3ccc(Cl)cc3)n[nH]2)c(O)c1	49*	8	3	i	i	-35
O=C(COc1cccnc1[N+](=O)[O-])NCc1ccccc1	-2	0	-2	i	i	-11
O=C1CC(C(=O)NCc2ccccc2)N=C(N2CCCCC2)N1 (stereo unspecified)	4	0	-2	i	i	7
COc1ccc([C@@H]2C[C@H]3[C@@H](CN2S(=O)(=O)c2ccccc2)C(=O)C[C@@H](c2ccccc2F)N3S(=O)(=O)c2ccc(C)cc2)cc1	/	0	1	/	/	1
Cc1cccnc1Nc1nc(-c2ccc(O)cc2)cs1	30*	0	-1	i	i	-7
Cc1c(Cl)cccc1N(Cc1ccc(C(=O)O)cc1)S(=O)(=O)c1ccccc1	13*	-1	-1	i	i	1
COc1cccc(NC(=O)C2(C)CCN2Cc2ccc(SC)cc2)c1 (stereo unspecified)	/	-1	/	/	/	/
O=C(Nc1ccccc1C(=O)O)c1cc(S(=O)(=O)Nc2cccc(F)c2)ccc1Cl	-1	1	-1	i	i	1
COc1ccc(-c2nnc(SCC(=O)/C(C#N)=C(\C)N)o2)cc1	13*	0	0	i	i	16
CC1(C)Cc2c(sc(NC(=O)C(=O)NCCCN3CCOCC3)c2C#N)CO1	2	-1	0	i	i	1
COc1ccc(-n2ncc3c(NCC(C)C)ncnc32)cc1	17*	0	0	i	i	-4
O=C(NC1CCN(Cc2ccccc2)CC1)c1cn(-c2ccccc2)nc1-c1cccnc1	0	-2	-1	i	i	-3
c1ccc2c(-c3csc(-c4ccncc4)n3)c[nH]c2c1	27*	4	1	i	i	-5
CCC(=O)NC(NC(=S)Nc1ccccc1Br)C(Cl)(Cl)Cl (stereo unspecified)	2	3	0	i	i	-3
Cc1ccc(S(=O)(=O)N2[C@H](CC(=O)c3ccccc3)OC[C@@H]2C(C)C)cc1	/	0	/	/	/	/
O=C(COc1cccc([N+](=O)[O-])c1)NN1C(=O)c2ccccc2C1=O	546*	1	0	i	i	1
COc1ccccc1/C=C/C(=O)N1CCOCC1	0	-2	-5	i	i	85*
Cc1c(-c2ccc(F)cc2)[n+](=O)c2c(n1[O-])CCCCC2	0	-2	-3	-6.9*	i	9
Cc1ccc2sc(NNC(=O)c3cc(=O)c4ccccc4o3)nc2c1C	-1	5	-2	i	100*	11
Oc1ccc(C2C=C(c3ccc(F)cc3)Nc3ncnn32)cc1 (stereo unspecified)	1	2	41	i	/	-5
